# Measurements as given in publication PMC11062922 (Nature Chemical Biology, 2023).
# Read-outs that look alike come from different tables or passages of the source.
# How the values were obtained:
# [1] = test system: PI4KB; parameters: species or system human, MV4-11 + K-562 + COLO205 + SK-N-BE2 + OVCAR-8; details: read-out: apparent Kd, compound concentrations: 100 nM and 1000 nM (sheet 'Samples'), n = 1
# [2] = test system: TGFBR2; parameters: species or system human, MV4-11 + K-562 + COLO205 + SK-N-BE2 + OVCAR-8; details: read-out: apparent Kd, n = 1
# [3] = test system: PIM2; parameters: species or system human, MV4-11 + K-562 + COLO205 + SK-N-BE2 + OVCAR-8; details: read-out: apparent Kd, n = 1
# [4] = test system: PDXK; parameters: species or system human, MV4-11 + K-562 + COLO205 + SK-N-BE2 + OVCAR-8; details: read-out: apparent Kd, compound concentrations: 100 nM and 1000 nM (sheet 'Samples'), n = 1
# [5] = test system: PI4KA; parameters: species or system human, MV4-11 + K-562 + COLO205 + SK-N-BE2 + OVCAR-8; details: read-out: apparent Kd, compound concentrations: 100 nM and 1000 nM (sheet 'Samples'), n = 1
# [6] = test system: PIK3CG; parameters: species or system human, MV4-11 + K-562 + COLO205 + SK-N-BE2 + OVCAR-8; details: read-out: apparent Kd, compound concentrations: 100 nM and 1000 nM (sheet 'Samples'), n = 1
# [7] = test system: PRKDC; parameters: species or system human, MV4-11 + K-562 + COLO205 + SK-N-BE2 + OVCAR-8; details: read-out: apparent Kd, compound concentrations: 100 nM and 1000 nM (sheet 'Samples'), n = 1
# [8] = test system: TESK2; parameters: species or system human, MV4-11 + K-562 + COLO205 + SK-N-BE2 + OVCAR-8; details: read-out: apparent Kd, compound concentrations: 100 nM and 1000 nM (sheet 'Samples'), n = 1
# [9] = test system: PKN2; parameters: species or system human, MV4-11 + K-562 + COLO205 + SK-N-BE2 + OVCAR-8; details: read-out: apparent Kd, n = 1
# [10] = test system: PDGFRB; parameters: species or system human, MV4-11 + K-562 + COLO205 + SK-N-BE2 + OVCAR-8; details: read-out: apparent Kd, compound concentrations: 100 nM and 1000 nM (sheet 'Samples'), n = 1
# [11] = test system: PKN3; parameters: species or system human, MV4-11 + K-562 + COLO205 + SK-N-BE2 + OVCAR-8; details: read-out: apparent Kd, n = 1
# [12] = test system: PRKD2; parameters: species or system human, MV4-11 + K-562 + COLO205 + SK-N-BE2 + OVCAR-8; details: read-out: apparent Kd; compound concentrations:100 nM and 1000 nM (sheet 'Samples'); n = 1
# [13] = test system: RIPK2; parameters: species or system human, MV4-11 + K-562 + COLO205 + SK-N-BE2 + OVCAR-8; details: read-out: apparent Kd, compound concentrations: 100 nM and 1000 nM (sheet 'Samples'), n = 1
# [14] = test system: SLK; parameters: species or system human, MV4-11 + K-562 + COLO205 + SK-N-BE2 + OVCAR-8; details: read-out: apparent Kd, n = 1
# [15] = test system: ADCK3; details: read-out: apparent Kd, n = 1
# [16] = test system: NQO1; details: read-out: apparent Kd, n = 1
# [17] = test system: PIM3; details: read-out: apparent Kd, n = 1
# [18] = test system: STK26; details: read-out: apparent Kd, n = 1
# [19] = test system: TESK1; details: read-out: apparent Kd, n = 1
# [20] = test system: TGFBR2; details: read-out: apparent Kd, n = 1
# [21] = compound concentrations: 100 nM and 1000 nM (sheet 'Samples'), CATDS: 1
# [22] = compound concentrations:100 nM and 1000 nM (sheet 'Samples')
# [23] = compound concentrations:100 nM and 1000 nM (sheet 'Lestaurtinib' of Supplementary Table 1),run:Lestaurtinib_02748_R2,Plate:MR024
# [24] = compound concentrations:100 nM and 1000 nM (sheet 'Lestaurtinib' of Supplementary Table 1),run:Lestaurtinib_02584_R3,Plate:MR017
compound,measurement,setting,value
COC(=O)C(NC(=O)NC1CCN(c2ccnc(Nc3ccc(F)cc3)n2)C1)c1ccccc1 (centres unmarked) [GSK1379712_KCGS],potency estimated from few doses,[1]; CATDS: 0.55367516713285103,946 nM
same,potency estimated from few doses,"[2]; compound concentrations: 100 nM and 1000 nM (sheet 'Samples'), CATDS: 0.45581202141121302",1400 nM
COc1cc(Nc2nccc(N3CCC(NC(=O)Nc4cc(C)ccc4C)C3)n2)cc(OC)c1OC (centres unmarked) [GSK1379762_KCGS],potency estimated from few doses,[3]; [21],1940 nM
Cn1ccc(-c2cccc(Nc3ccnc4cc(-c5nccs5)ccc34)c2)n1 [GW525701_KCGS],potency estimated from few doses,[4]; CATDS: 0.47551644164597001,1690 nM
O=C1Nc2ccc(I)cc2C1=Cc1cc(Br)c(O)c(Br)c1 [GW305074X_KCGS],potency estimated from few doses,[3]; [22],2090 nM
Nc1ncc(-c2ccc3nccc(-c4ccncc4)c3c2)cc1S(=O)(=O)N1CCCCC1 [GSK1693850A],potency estimated from few doses,[5]; CATDS: 8.4526475439373194E-2,464 nM
same,potency estimated from few doses,[1]; CATDS: 7.2380110997406405E-2,777 nM
same,potency estimated from few doses,[6]; CATDS: 0.150773969962682,88.7 nM
same,potency estimated from few doses,"[3]; compound concentrations: 100 nM and 1000 nM (sheet 'Samples'), CATDS: 5.9438014075045897E-2",1790 nM
same,potency estimated from few doses,[7]; CATDS: 8.88426876970108E-2,398 nM
Cc1ccccc1Cn1ccn2c(=O)cc(N3CCOCC3)nc12 [GSK2269905A],potency estimated from few doses,[8]; CATDS: 0.33988229357461403,1410 nM
CCn1c(-c2ccoc2)nc2cnccc21 [SB-733887],potency estimated from few doses,[4]; CATDS: 1,1740 nM
CCn1c(-c2ccncc2)nc2cnccc21 [SB-735216],potency estimated from few doses,"[9]; compound concentrations: 100 nM and 1000 nM (sheet 'Samples'), CATDS: 0.34889068310517501",2400 nM
COc1ccc(NC(=O)Nc2ccc(C)c(-c3ccc(C(=O)Nc4ccncc4)cc3)c2)cc1 [GSK1398475A],potency estimated from few doses,[10]; CATDS: 1,1680 nM
CCn1c(-c2nonc2N)nc2ccccc21 [SB-693162],potency estimated from few doses,[9]; [22],157 nM
same,potency estimated from few doses,[11]; [22],1280 nM
CN(C)S(=O)(=O)c1cc(-c2ccc3nccc(-c4cccc(S(N)(=O)=O)c4)c3c2)cnc1N [GSK1669921A],potency estimated from few doses,[5]; CATDS: 0.112986099678868,1300 nM
same,potency estimated from few doses,[6]; CATDS: 0.14675867951409499,466 nM
same,potency estimated from few doses,[7]; CATDS: 0.12241161716625901,920 nM
O=C(NCCNc1ccnc(Nc2ccc(F)cc2)n1)Nc1ccccc1F [GSK1379880A],potency estimated from few doses,[10]; CATDS: 0.36710217729011002,1450 nM
CN(C)CCOc1ccc(-c2cc(-c3ccc(Cl)c(O)c3)c(-c3ccncc3)[nH]2)cc1.CN(C)CCOc1ccc(-c2cc(-c3ccc(Cl)c(O)c3)c(-c3ccncc3)[nH]2)cc1.Cl.Cl [SB-684387-B],potency estimated from few doses,[5]; CATDS: 0.33665131532266801,1060 nM
CCCc1ccc(S(=O)(=O)NC2CCN(c3ccnc(Nc4ccc(OC)cc4)n3)C2)cc1 (centres unmarked) [GSK1379737A],potency estimated from few doses,[1]; CATDS: 1,901 nM
Nc1c(C(=O)c2cccc(C(O)(CO)CO)c2)cnn1-c1ccc(F)cc1 [RO3201790-000],potency estimated from few doses,[1]; CATDS: 0.52236122392279105,888 nM
same,potency estimated from few doses,"[11]; compound concentrations: 100 nM and 1000 nM (sheet 'Samples'), CATDS: 0.47947466272848499",1050 nM
Cc1cccc(-c2nc(Nc3ccc4c(cnn4C)c3)c3ccccc3n2)n1 [GW876731X],potency estimated from few doses,[12],26.7 nM
Cc1nn(-c2ccccc2)c(O)c1C(=O)c1ccccc1 [RO1151080-000],potency estimated from few doses,[8]; CATDS: 1,1360 nM
c1ccc(Oc2ccc(Nc3ccnc4ccc(-c5ccccn5)cc34)cc2)cc1 [GW407034X],potency estimated from few doses,[13]; CATDS: 0.62079920866718596,189 nM
CCn1c(-c2nonc2N)nc2cnc(Oc3cccc(NC(=O)c4ccc(N(C)C)cc4)c3)cc21 [GSK248233A],potency estimated from few doses,[9]; [22],1780 nM
Nc1nonc1-c1nc2cnccc2n1C1CC1 [SB-736302],potency estimated from few doses,"[9]; compound concentrations: 100 nM and 1000 nM (sheet 'Samples'), CATDS: 0.42822259112974997",348 nM
CCn1c(-c2nonc2N)nc2c(N3CCCC3)nccc21 [SB-744941],potency estimated from few doses,[11]; [21],2110 nM
O=C1NC(=O)C(c2ccccc2Cl)=C1Nc1cccc(O)c1 [SB-390527],potency estimated from few doses,[14]; [21],1140 nM
CSc1ccc(NC2=C(c3ccccc3Cl)C(=O)NC2=O)cc1 [SB-342411],potency estimated from few doses,[14]; [22],1400 nM
Cc1cc(O)cc(C)c1/C=C/c1cncc(C(=O)OC(C)(C)C)c1 [GW439255X],potency estimated from few doses,[13]; CATDS: 1,437 nM
CNC(=O)c1cncc(/C=C/c2c(Cl)cccc2Cl)c1 [GW445014X],potency estimated from few doses,[13]; CATDS: 1,773 nM
O=C1NC(=O)C(c2ccccc2Cl)=C1Nc1cccc(Cl)c1 [SB-342409],potency estimated from few doses,[14]; [22],811 nM
CNC(=O)c1cncc(/C=C/c2ccccc2C)c1 [GW445015X],potency estimated from few doses,[13]; CATDS: 1,795 nM
CC1=C(C(=O)Nc2cc3cn[nH]c3cc2F)C(c2ccc(C(F)(F)F)cc2)CC(=O)N1 (centres unmarked) [GSK429286A],potency estimated from few doses,"[11]; compound concentrations: 100 nM and 1000 nM (sheet 'Samples'), CATDS: 0.172679408369589",1700 nM
Lestaurtinib,potency estimated from few doses,"[15]; compound concentrations:100 nM and 1000 nM (sheet 'Lestaurtinib' of Supplementary Table 1),run:Lestaurtinib_02364_R1,Plate:MR002",1630 nM
same,potency estimated from few doses,"[15]; compound concentrations:100 nM and 1000 nM (sheet 'Lestaurtinib' of Supplementary Table 1),run:Lestaurtinib_02422_R1,Plate:MR006",80.8 nM
same,potency estimated from few doses,"[15]; compound concentrations:100 nM and 1000 nM (sheet 'Lestaurtinib' of Supplementary Table 1),run:Lestaurtinib_02437_R3,Plate:MR007",474 nM
same,potency estimated from few doses,"[15]; compound concentrations:100 nM and 1000 nM (sheet 'Lestaurtinib' of Supplementary Table 1),run:Lestaurtinib_02572_R1,Plate:MR015",1620 nM
same,potency estimated from few doses,"[16]; compound concentrations:100 nM and 1000 nM (sheet 'Lestaurtinib' of Supplementary Table 1),run:Lestaurtinib_02438_R3,Plate:MR008",1600 nM
same,potency estimated from few doses,"[16]; compound concentrations:100 nM and 1000 nM (sheet 'Lestaurtinib' of Supplementary Table 1),run:Lestaurtinib_02765_R1,Plate:MR026",1440 nM
same,potency estimated from few doses,"[16]; compound concentrations:100 nM and 1000 nM (sheet 'Lestaurtinib' of Supplementary Table 1),run:Lestaurtinib_03172_R1,Plate:MR031",1700 nM
same,potency estimated from few doses,"[17]; compound concentrations:100 nM and 1000 nM (sheet 'Lestaurtinib' of Supplementary Table 1),run:Lestaurtinib_02748_R1,Plate:MR024",611 nM
same,potency estimated from few doses,[17]; [23],656 nM
same,potency estimated from few doses,"[17]; compound concentrations:100 nM and 1000 nM (sheet 'Lestaurtinib' of Supplementary Table 1),run:Lestaurtinib_02748_R3,Plate:MR024",1430 nM
same,potency estimated from few doses,"[17]; compound concentrations:100 nM and 1000 nM (sheet 'Lestaurtinib' of Supplementary Table 1),run:Lestaurtinib_02752_R2,Plate:MR025",795 nM
same,potency estimated from few doses,"[17]; compound concentrations:100 nM and 1000 nM (sheet 'Lestaurtinib' of Supplementary Table 1),run:Lestaurtinib_03260_R2,Plate:MR033",945 nM
same,potency estimated from few doses,"[18]; compound concentrations:100 nM and 1000 nM (sheet 'Lestaurtinib' of Supplementary Table 1),run:Lestaurtinib_02407_R1,Plate:MR005",1700 nM
same,potency estimated from few doses,"[18]; compound concentrations:100 nM and 1000 nM (sheet 'Lestaurtinib' of Supplementary Table 1),run:Lestaurtinib_02473_R3,Plate:MR010",2250 nM
same,potency estimated from few doses,[18]; [24],2350 nM
same,potency estimated from few doses,"[19]; compound concentrations:100 nM and 1000 nM (sheet 'Lestaurtinib' of Supplementary Table 1),run:Lestaurtinib_02482_R3,Plate:MR011",1960 nM
same,potency estimated from few doses,"[19]; compound concentrations:100 nM and 1000 nM (sheet 'Lestaurtinib' of Supplementary Table 1),run:Lestaurtinib_02487_R1,Plate:MR012",1310 nM
same,potency estimated from few doses,[19]; [24],1960 nM
same,potency estimated from few doses,[19]; [23],994 nM
same,potency estimated from few doses,"[20]; compound concentrations:100 nM and 1000 nM (sheet 'Lestaurtinib' of Supplementary Table 1),run:Lestaurtinib_02443_R3,Plate:MR009",1570 nM
same,potency estimated from few doses,"[20]; compound concentrations:100 nM and 1000 nM (sheet 'Lestaurtinib' of Supplementary Table 1),run:Lestaurtinib_03172_R3,Plate:MR031",2210 nM
same,potency estimated from few doses,"[20]; compound concentrations:100 nM and 1000 nM (sheet 'Lestaurtinib' of Supplementary Table 1),run:Lestaurtinib_03252_R2,Plate:MR032",2120 nM
Cc1cccc(-c2n[nH]cc2-c2ccc3ncccc3n2)n1 [GW786460X],potency estimated from few doses,[12],465 nM
same,potency estimated from few doses,[2]; [22],112 nM
COc1cc2ncn(-c3cc(OCC4CCCO4)c(C(N)=O)s3)c2cc1OC (centres unmarked) [GSK204607A],potency estimated from few doses,"[14]; compound concentrations: 100 nM and 1000 nM (sheet 'Samples'), CATDS: 0.28828322823587899",1160 nM
